{"source": "the supplement of paper PMC8728848", "binders": {"B1": {"name": "Langerin K299A/K313A (Homo sapiens), Q9UJ71 (protein)", "chain": "STLNAQIPELKSDLEKASALNTKIRALQGSLENMSKLLKRQNDILQVVSQGWKYFKGNFYYFSLIPKTWYSAEQFCVSRNSHLTSVTSESEQEFLYKTAGGLIYWIGLTKAGMEGDWSWVDDTPFNKVQSARFWIPGEPNNAGNNEHCGNIAAPSLQAWNDAPCDATFLFICKRPYVPSEP"}}, "test_in_all_cases": "glycan array binding signal (z-score within array); higher = stronger binding", "conditions_in_all_cases": "glycan notation: IUPAC condensed, linker removed", "key": {"[1]": {"target": "Fuc(a1-2)Gal(b1-3)GlcNAc(b1-3)[Neu5Ac(a2-6)Gal(b1-4)GlcNAc(b1-6)]Gal(b1-4)Glc", "how_it_was_run": "(§1)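 The binding signal is a Z-score computed within each array and averaged over linkers. Arrays of the same protein sequence at different concentrations or buffers were also averaged together. Data originate from 3228 arrays in the Consortium for Functional Glycomics database, kept only where the protein sequence was available.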"}, "[2]": {"target": "Fuc(a1-2)Gal(b1-4)GlcNAc(b1-2)Man", "how_it_was_run": "as §1"}, "[3]": {"target": "Fuc(a1-2)Gal(b1-4)GlcNAc(b1-2)[Fuc(a1-2)Gal(b1-4)GlcNAc(b1-4)]Man(a1-3)[Fuc(a1-2)Gal(b1-4)GlcNAc(b1-2)Man(a1-6)]Man(b1-4)GlcNAc(b1-4)GlcNAc", "how_it_was_run": "as §1"}, "[4]": {"target": "Fuc(a1-2)Gal(b1-4)GlcNAc(b1-3)Gal(b1-4)GlcNAc(b1-3)Gal(b1-4)GlcNAc", "how_it_was_run": "as §1"}, "[5]": {"target": "Fuc(a1-2)[Gal(a1-3)]Gal(b1-3)GalNAc(b1-3)Gal(a1-4)Gal(b1-4)Glc", "how_it_was_run": "as §1"}, "[6]": {"target": "Fuc(a1-3)[Gal(b1-4)]Glc6S", "how_it_was_run": "as §1"}, "[7]": {"target": "Fuc(a1-3)[Gal(b1-4)]GlcNAc(b1-2)Man(a1-3)[Fuc(a1-3)[Gal(b1-4)]GlcNAc(b1-2)Man(a1-6)]Man(b1-4)GlcNAc(b1-4)GlcNAc", "how_it_was_run": "as §1"}, "[8]": {"target": "Fuc(a1-3)[Gal(b1-4)]GlcNAc(b1-3)Gal(b1-3)[Fuc(a1-4)]GlcNAc", "how_it_was_run": "as §1"}, "[9]": {"target": "Fuc(a1-3)[Gal(b1-4)]GlcNAc(b1-3)Gal(b1-4)[Fuc(a1-3)]GlcNAc", "how_it_was_run": "as §1"}, "[10]": {"target": "Fuc(a1-3)[Gal(b1-4)]GlcNAc(b1-3)GalNAc", "how_it_was_run": "as §1"}, "[11]": {"target": "Gal(a1-3)Gal", "how_it_was_run": "as §1"}, "[12]": {"target": "Gal(a1-3)Gal(b1-3)GlcNAc(b1-2)Man(a1-3)[Gal(a1-3)Gal(b1-3)GlcNAc(b1-2)Man(a1-6)]Man(b1-4)GlcNAc(b1-4)GlcNAc", "how_it_was_run": "as §1"}, "[13]": {"target": "Gal(a1-3)Gal(b1-4)[Fuc(a1-3)]GlcNAc(b1-2)Man(a1-3)[Gal(a1-3)Gal(b1-4)[Fuc(a1-3)]GlcNAc(b1-2)Man(a1-6)]Man(b1-4)GlcNAc(b1-4)GlcNAc", "how_it_was_run": "as §1"}, "[14]": {"target": "Gal(a1-4)Gal(b1-4)GlcNAc", "how_it_was_run": "as §1"}, "[15]": {"target": "Gal(b1-3)GalNAc(b1-3)Gal(a1-4)Gal(b1-4)Glc", "how_it_was_run": "as §1"}, "[16]": {"target": "Gal(b1-3)GlcNAc(a1-3)Gal(b1-4)GlcNAc", "how_it_was_run": "as §1"}, "[17]": {"target": "Gal(b1-3)GlcNAc(b1-3)GalNAc", "how_it_was_run": "as §1"}, "[18]": {"target": "Gal(b1-3)[Fuc(a1-4)]GlcNAc(b1-2)Man(a1-3)[Gal(b1-3)[Fuc(a1-4)]GlcNAc(b1-2)Man(a1-6)]Man(b1-4)GlcNAc(b1-4)[Fuc(a1-6)]GlcNAc", "how_it_was_run": "as §1"}, "[19]": {"target": "Gal(b1-3)[Neu5Ac(a2-6)]GalNAc", "how_it_was_run": "as §1"}, "[20]": {"target": "Gal(b1-4)GlcNAc(b1-2)[Gal(b1-4)GlcNAc(b1-4)]Man(a1-3)[GlcNAc(b1-4)][Gal(b1-4)GlcNAc(b1-2)Man(a1-6)]Man(b1-4)GlcNAc(b1-4)GlcNAc", "how_it_was_run": "as §1"}, "[21]": {"target": "Gal(b1-4)GlcNAc(b1-3)Gal(b1-4)Glc", "how_it_was_run": "as §1"}, "[22]": {"target": "Gal(b1-4)GlcNAc(b1-3)Gal(b1-4)GlcNAc(b1-2)Man(a1-3)[Gal(b1-4)GlcNAc(b1-3)Gal(b1-4)GlcNAc(b1-2)Man(a1-6)]Man(b1-4)GlcNAc(b1-4)GlcNAc", "how_it_was_run": "as §1"}, "[23]": {"target": "Gal(b1-4)GlcNAc(b1-3)Gal(b1-4)GlcNAc(b1-3)Gal(b1-4)GlcNAc(b1-3)Gal(b1-4)GlcNAc(b1-2)Man(a1-3)[Gal(b1-4)GlcNAc(b1-3)Gal(b1-4)GlcNAc(b1-3)Gal(b1-4)GlcNAc(b1-3)Gal(b1-4)GlcNAc(b1-2)Man(a1-6)]Man(b1-4)GlcNAc(b1-4)[Fuc(a1-6)]GlcNAc", "how_it_was_run": "as §1"}, "[24]": {"target": "Gal(b1-4)GlcNAc(b1-3)Gal(b1-4)GlcNAc(b1-3)Gal(b1-4)GlcNAc(b1-3)Gal(b1-4)GlcNAc(b1-2)[Gal(b1-4)GlcNAc(b1-3)Gal(b1-4)GlcNAc(b1-3)Gal(b1-4)GlcNAc(b1-3)Gal(b1-4)GlcNAc(b1-6)]Man(a1-6)[Gal(b1-4)GlcNAc(b1-3)Gal(b1-4)GlcNAc(b1-3)Gal(b1-4)GlcNAc(b1-3)Gal(b1-4)GlcNAc(b1-2)Man(a1-3)]Man(b1-4)GlcNAc(b1-4)[Fuc(a1-6)]GlcNAc", "how_it_was_run": "as §1"}, "[25]": {"target": "Gal3S(b1-4)Glc6S", "how_it_was_run": "as §1"}, "[26]": {"target": "Gal3S(b1-4)[Fuc(a1-3)]Glc6S", "how_it_was_run": "as §1"}, "[27]": {"target": "Gal6S(b1-3)GlcNAc", "how_it_was_run": "as §1"}}, "note": "Many of the other results were omitted from the sample, so the strongest signals are more common in it than they were.", "data": [{"binder": "B1", "values": [{"measurement": "glycan array binding signal (z-score)", "setting": "[1]", "value": 0.388}, {"measurement": "glycan array binding signal (z-score)", "setting": "[2]", "value": -0.127}, {"measurement": "glycan array binding signal (z-score)", "setting": "[3]", "value": 2.71}, {"measurement": "glycan array binding signal (z-score)", "setting": "[4]", "value": 0.332}, {"measurement": "glycan array binding signal (z-score)", "setting": "[5]", "value": -0.015}, {"measurement": "glycan array binding signal (z-score)", "setting": "[6]", "value": 3.28}, {"measurement": "glycan array binding signal (z-score)", "setting": "[7]", "value": 0.222}, {"measurement": "glycan array binding signal (z-score)", "setting": "[8]", "value": 0.313}, {"measurement": "glycan array binding signal (z-score)", "setting": "[9]", "value": 0.842}, {"measurement": "glycan array binding signal (z-score)", "setting": "[10]", "value": -0.202}, {"measurement": "glycan array binding signal (z-score)", "setting": "[11]", "value": -0.327}, {"measurement": "glycan array binding signal (z-score)", "setting": "[12]", "value": 1.22}, {"measurement": "glycan array binding signal (z-score)", "setting": "[13]", "value": 0.892}, {"measurement": "glycan array binding signal (z-score)", "setting": "[14]", "value": -0.009}, {"measurement": "glycan array binding signal (z-score)", "setting": "[15]", "value": -0.916}, {"measurement": "glycan array binding signal (z-score)", "setting": "[16]", "value": -0.826}, {"measurement": "glycan array binding signal (z-score)", "setting": "[17]", "value": 0}, {"measurement": "glycan array binding signal (z-score)", "setting": "[18]", "value": 1.85}, {"measurement": "glycan array binding signal (z-score)", "setting": "[19]", "value": 0.445}, {"measurement": "glycan array binding signal (z-score)", "setting": "[20]", "value": -0.95}, {"measurement": "glycan array binding signal (z-score)", "setting": "[21]", "value": -0.709}, {"measurement": "glycan array binding signal (z-score)", "setting": "[22]", "value": 3.14}, {"measurement": "glycan array binding signal (z-score)", "setting": "[23]", "value": 3.97}, {"measurement": "glycan array binding signal (z-score)", "setting": "[24]", "value": 3.09}, {"measurement": "glycan array binding signal (z-score)", "setting": "[25]", "value": -0.193}, {"measurement": "glycan array binding signal (z-score)", "setting": "[26]", "value": 5.35}, {"measurement": "glycan array binding signal (z-score)", "setting": "[27]", "value": -0.241}]}]}
